# From ChEMBL document CHEMBL1961873, “Compounds: GSK PKIS; Assays: Nanosyn kinase panel” (2012)
# What was measured:
# [1] = biological target: Mitogen-activated protein kinase 3 (Homo sapiens) (UniProt P27361); settings: at 1 µM;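 further: values are mean percent inhibition of MAPK3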
# [2] = biological target: SRSF protein kinase 3 (Homo sapiens) (UniProt Q9UPE1); settings: at 0.1 µM
# [3] = biological target: SRSF protein kinase 3 (Homo sapiens) (UniProt Q9UPE1); settings: at 1 µM
# [4] = biological target: Mitogen-activated protein kinase 14 (Homo sapiens) (UniProt Q16539); settings: at 0.1 µM
# Chain of Mitogen-activated protein kinase 14 (Homo sapiens) (Q16539 whole entry): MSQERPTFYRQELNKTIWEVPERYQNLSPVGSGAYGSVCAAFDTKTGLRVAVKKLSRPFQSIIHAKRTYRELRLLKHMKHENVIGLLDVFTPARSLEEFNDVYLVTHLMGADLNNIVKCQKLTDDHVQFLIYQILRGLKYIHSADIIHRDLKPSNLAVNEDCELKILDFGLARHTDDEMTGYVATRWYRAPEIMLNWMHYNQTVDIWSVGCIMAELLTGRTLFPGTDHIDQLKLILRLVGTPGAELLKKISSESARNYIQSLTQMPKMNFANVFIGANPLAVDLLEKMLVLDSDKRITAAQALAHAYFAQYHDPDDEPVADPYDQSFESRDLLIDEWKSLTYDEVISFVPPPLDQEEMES
# [5] = biological target: Mitogen-activated protein kinase 14 (Homo sapiens) (UniProt Q16539); settings: at 1 µM
# [6] = biological target: Mitogen-activated protein kinase 11 (Homo sapiens) (UniProt Q15759); settings: at 0.1 µM
# Chain of Mitogen-activated protein kinase 11 (Homo sapiens) (Q15759 whole entry): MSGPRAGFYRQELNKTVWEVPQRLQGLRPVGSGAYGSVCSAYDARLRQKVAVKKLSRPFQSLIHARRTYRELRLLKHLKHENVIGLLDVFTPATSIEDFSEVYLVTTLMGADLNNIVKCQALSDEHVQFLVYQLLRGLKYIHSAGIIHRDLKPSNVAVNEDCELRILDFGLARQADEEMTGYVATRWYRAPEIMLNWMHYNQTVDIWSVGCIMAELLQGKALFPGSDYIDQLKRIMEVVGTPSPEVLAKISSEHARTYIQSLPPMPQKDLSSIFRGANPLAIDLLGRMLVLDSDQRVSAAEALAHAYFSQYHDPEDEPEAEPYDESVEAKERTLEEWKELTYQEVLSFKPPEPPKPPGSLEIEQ
# [7] = biological target: Mitogen-activated protein kinase 11 (Homo sapiens) (UniProt Q15759); settings: at 1 µM
# [8] = biological target: T1, Mitogen-activated protein kinase 13 (Homo sapiens) (UniProt O15264); settings: at 1 µM
# T1 sequence (whole entry): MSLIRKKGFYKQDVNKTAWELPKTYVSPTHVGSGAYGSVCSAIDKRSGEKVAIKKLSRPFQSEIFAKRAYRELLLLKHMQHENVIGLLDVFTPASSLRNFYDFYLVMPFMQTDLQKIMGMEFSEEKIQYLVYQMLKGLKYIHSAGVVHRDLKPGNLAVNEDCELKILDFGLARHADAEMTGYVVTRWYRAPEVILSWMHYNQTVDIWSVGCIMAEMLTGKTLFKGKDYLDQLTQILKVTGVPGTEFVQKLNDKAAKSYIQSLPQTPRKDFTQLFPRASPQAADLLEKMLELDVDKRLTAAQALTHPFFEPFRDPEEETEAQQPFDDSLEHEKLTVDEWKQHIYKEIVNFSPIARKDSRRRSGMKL
# [9] = biological target: T2, Mitogen-activated protein kinase 12 (Homo sapiens) (UniProt P53778); settings: at 0.1 µM
# T2 sequence (whole entry): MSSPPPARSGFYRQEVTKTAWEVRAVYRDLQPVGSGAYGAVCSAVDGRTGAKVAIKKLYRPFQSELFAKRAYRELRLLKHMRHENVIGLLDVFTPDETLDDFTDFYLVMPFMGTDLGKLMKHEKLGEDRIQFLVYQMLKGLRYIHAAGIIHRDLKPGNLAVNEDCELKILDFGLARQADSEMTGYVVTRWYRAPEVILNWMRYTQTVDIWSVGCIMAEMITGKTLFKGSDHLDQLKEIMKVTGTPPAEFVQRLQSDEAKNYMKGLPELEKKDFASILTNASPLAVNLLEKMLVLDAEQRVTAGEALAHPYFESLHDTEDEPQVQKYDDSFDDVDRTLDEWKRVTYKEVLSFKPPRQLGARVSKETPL
# [10] = biological target: T1, Mitogen-activated protein kinase 13 (Homo sapiens); settings: at 0.1 µM
# Chain of SRSF protein kinase 3 (Homo sapiens) (Q9UPE1 whole entry): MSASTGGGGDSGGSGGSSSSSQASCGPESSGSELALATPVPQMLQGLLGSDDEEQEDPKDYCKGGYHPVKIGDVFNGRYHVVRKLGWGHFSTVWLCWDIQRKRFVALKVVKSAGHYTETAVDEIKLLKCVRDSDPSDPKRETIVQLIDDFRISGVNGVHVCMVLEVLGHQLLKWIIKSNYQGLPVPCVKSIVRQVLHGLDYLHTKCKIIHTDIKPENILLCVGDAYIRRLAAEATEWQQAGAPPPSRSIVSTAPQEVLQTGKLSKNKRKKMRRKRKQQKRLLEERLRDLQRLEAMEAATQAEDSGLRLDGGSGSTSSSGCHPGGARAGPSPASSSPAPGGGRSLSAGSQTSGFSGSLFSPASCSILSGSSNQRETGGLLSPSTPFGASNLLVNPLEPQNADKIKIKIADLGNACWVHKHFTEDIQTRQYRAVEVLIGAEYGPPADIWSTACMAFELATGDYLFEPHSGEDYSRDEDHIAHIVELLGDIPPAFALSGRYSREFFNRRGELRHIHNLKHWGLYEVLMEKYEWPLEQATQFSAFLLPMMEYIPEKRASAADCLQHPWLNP
# Chain of Mitogen-activated protein kinase 3 (Homo sapiens) (P27361 whole entry): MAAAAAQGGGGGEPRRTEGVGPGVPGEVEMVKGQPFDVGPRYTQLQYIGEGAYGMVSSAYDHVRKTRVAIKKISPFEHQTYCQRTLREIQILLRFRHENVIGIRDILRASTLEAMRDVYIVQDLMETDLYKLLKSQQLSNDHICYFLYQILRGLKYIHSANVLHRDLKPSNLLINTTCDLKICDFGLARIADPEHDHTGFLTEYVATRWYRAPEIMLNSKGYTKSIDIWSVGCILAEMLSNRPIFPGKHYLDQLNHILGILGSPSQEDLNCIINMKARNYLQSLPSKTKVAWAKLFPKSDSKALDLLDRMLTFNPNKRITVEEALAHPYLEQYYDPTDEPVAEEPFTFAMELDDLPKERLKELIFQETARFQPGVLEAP
Compound,inhibition [1],inhibition [2],inhibition [3],inhibition [4],inhibition [5],inhibition [6],inhibition [7],inhibition [8],inhibition [9],inhibition [10]
O=C1Nc2ccc(I)cc2C1=Cc1cc(Br)c(O)c(Br)c1,96.8%,3.61%,0.2%,5.09%,8.57%,1.97%,4.59%,4.77%,3.23%,–
COc1cc2ncn(-c3cc(OCc4cccs4)c(C(N)=O)s3)c2cc1OC,4.45%,0.87%,–,16.9%,12.3%,3.88%,5.4%,1.21%,2%,0.78%
COc1cc(Nc2ncc3c(C)nc(-c4cccc(Oc5ccccc5)c4)n3n2)cc(OC)c1OC,5.07%,0.17%,1.56%,0.66%,4.12%,0.51%,4.42%,2.5%,0.18%,0.98%
O=C(Nc1n[nH]c2cc(-c3cc(F)ccc3F)ccc12)C1CC1,0.63%,-2.33%,-2.21%,1.76%,8.79%,3.95%,7.57%,4.17%,0.34%,-0.68%
FC(F)(F)c1cccc(Nc2nccc(-c3cnn4nc(-c5ccccc5)ccc34)n2)c1,3%,-2.14%,1.08%,3.54%,1.79%,3.08%,3.39%,0.28%,1.53%,1.85%
O=C1Nc2ccccc2/C1=C/Nc1ccc(-n2cncn2)cc1,6.36%,-3.04%,-0.36%,2.12%,6.86%,5.3%,8.05%,5.56%,2.03%,2.33%
NC(=O)c1cc(-c2ccncc2)cc(-c2ccccc2)c1N,5.5%,-0.96%,-0.93%,6.9%,14.9%,6.98%,14.8%,5.81%,0.76%,2.69%
O=C(NCC1CC1)c1ccc(-c2cccc(C(=O)NC3CC3)c2)cc1,0.8%,1.6%,1.04%,1.13%,13.9%,2.37%,7.97%,3.97%,4.08%,1.41%
COc1ccc2cc(-c3c(-c4ccncc4)nc(-c4ccc(S(C)(=O)=O)cc4C)n3C)ccc2c1,2.57%,-1.96%,-4.7%,14.2%,17.3%,2.54%,11%,5.04%,3.44%,2.15%
CNC(=O)c1cncc(/C=C/c2c(C)cccc2C)c1,3.65%,-0.82%,2.87%,1.86%,7.55%,0.94%,2.24%,-0.13%,-0.99%,-0.85%
Fc1ccc(-c2c(-c3ccncc3)nc3n2CCS3)cc1,2.25%,-1.16%,1.49%,1.13%,10.9%,1.9%,0.65%,2.65%,3.9%,3.54%
COc1cc(C)c(N(C)C(=O)CN(C)C)cc1Nc1nc(Nc2cccc(F)c2C(N)=O)c2cc[nH]c2n1,2.25%,1.68%,1.28%,-0.82%,3.91%,2.56%,0.98%,1.9%,0.25%,1%
Fc1ccc(-c2nc3n(c2-c2ccncc2)CCS3)cc1,4.33%,-1.07%,-0.89%,19.8%,67.4%,8.81%,13.1%,5.36%,1.62%,1.46%
COc1cc(Nc2ncc3c(C)nc(-c4cccc(C(F)(F)F)c4)n3n2)cc(OC)c1OC,7.25%,-0.69%,3.15%,1.25%,6.99%,3.99%,8.89%,1.78%,0.21%,-0.83%
CCc1cccc(CC)c1/C=C/c1cncc(C(=O)NC)c1,1.29%,1.81%,0.49%,3.92%,8.94%,4.41%,4.99%,4.25%,-2.91%,-0.46%
CN(C)CCCNc1nccc(-c2c(-c3ccc(F)cc3)nn3cc(C(F)(F)F)ccc23)n1,2.96%,2.1%,6.95%,17.8%,67.8%,5.1%,17.9%,5.4%,0.47%,1.74%

Compound,inhibition [1],inhibition [2],inhibition [3],inhibition [4],inhibition [5],inhibition [6],inhibition [7],inhibition [8],inhibition [9],inhibition [10]
Nc1nccc(-c2c(-c3ccc(F)cc3)ncn2C2CCC(O)CC2)n1 (stereo unspecified),0%,1.14%,0.84%,70.8%,92.5%,14.9%,62.2%,-2.89%,-3.41%,0.18%
O=C(Nc1ccc(Oc2ccc3[nH]c(NC(=O)c4ccccc4)nc3c2)cc1)Nc1cc(C(F)(F)F)ccc1F,3.58%,4.8%,50.7%,11.1%,40%,5.44%,32.5%,3.87%,-0.11%,1.65%
O=C1NC(=O)C(c2cccc(Cl)c2)=C1Nc1ccc(Cl)c(C(=O)O)c1,3.9%,-2.79%,0.44%,1.44%,4.72%,3.66%,4.6%,0.67%,5.9%,1.21%
Clc1ccc(CNc2nccc(-c3cnn4ncccc34)n2)cc1,1.44%,-0.1%,-3.75%,2.58%,7.97%,1.06%,6.53%,2.4%,0.66%,-0.19%
NS(=O)(=O)c1ccc(N/N=C2\C(=O)Nc3ccc(C(=O)NCCCn4ccnc4)cc32)cc1,15.9%,-1.4%,0.48%,1.52%,7.84%,5.07%,9.47%,6.17%,2.29%,1.23%
NCc1ccc(-n2c(-c3nonc3N)nc3cnccc32)cc1,5.64%,-0.85%,-1.47%,4.72%,10%,5.07%,11%,7.37%,3.52%,2.2%
CCc1nccc2c1nc(-c1nonc1N)n2CC,1.77%,-1.38%,-1.65%,3.67%,–,2.18%,1.56%,1.58%,-1.3%,-1.2%
Cc1ccc(C(=O)NC2CCC2)cc1-c1ccc(C(=O)NCC2CC2)cc1,2.32%,-2.8%,-1.15%,–,–,10.7%,48.2%,2.78%,3.67%,1.41%
NC(=O)c1cc(-c2ccc(F)cc2)cc(-c2ccncc2)c1N,3.05%,-2.8%,-1.27%,6.13%,8.6%,2.26%,5.45%,3.93%,4.51%,2.57%
CN(C)CCOc1ccc(-c2cc(-c3ccc4c(c3)CCC4=NO)c(-c3ccncc3)o2)cc1,1.25%,-6.42%,-1.92%,-0.58%,0.13%,-0.55%,1.57%,-2.49%,-0.25%,-1.01%
O=C(Nc1n[nH]c2nc(-c3ccc(O)cc3)c(Br)cc12)C1CC1,5.57%,-1.04%,7.81%,6.42%,16%,11.1%,38.8%,32.6%,1.76%,8.19%
c1ccc(Oc2ccc(Nc3ncc(-c4ccccc4)o3)cc2)cc1,1.29%,0.57%,0.33%,5.45%,8.09%,-0.05%,4.25%,0.96%,-0.32%,1.2%
NS(=O)(=O)c1ccc(N/N=C2\C(=O)Nc3ccc(-c4cnco4)cc32)cc1,3.04%,-2.14%,-0.18%,2.88%,2.83%,0.43%,2.84%,2.61%,2.22%,2.15%
CCC(=O)Nc1ccc(C)c(-c2ccc(C(=O)NCC3CC3)cc2)c1,1.57%,-1.41%,-1.57%,20.1%,62.9%,6.54%,36.8%,3.22%,2.95%,3.68%
Cc1ccc(C(=O)NC(C)C)cc1-c1ccc(C(=O)NCC2CC2)cc1,-0.93%,1.71%,-0.59%,–,–,4.42%,37%,-4.39%,-2.72%,-4.48%
Cc1ccc(NC(=O)c2ccoc2)cc1-c1ccc(C(=O)NCC2CC2)cc1,2.32%,-2.54%,-1.92%,–,–,27.8%,61.2%,0.81%,2.37%,2.82%
